The whole screen tested about 120,000 compounds, of which about 5,300 (4.4%) were called active. A call without a number means that no potency is given here. Another 22% or so got no clear call; they are omitted. This is one part of a sample in which actives are shown more often than they occur. Unmarked numbers belong to inactive results. Calls follow the shape of the dose curve; as a rule, active = well fitted inhibition curve with a large enough effect; inconclusive = small, poorly fitted or top-dose-only effect; inactive = no such curve, though single readings can be large or run the other way.
Potency is read from the fitted curve at half-maximal effect.

The nature of this assay: qHTS Primary assay for Inhibitors of Plasmodium falciparum Dd2 growth in vitro. Also: nearly all actives have a fitted effect of over 65% in size. The following applies: P. falciparum Dd2 growth, SYBR Green, 72 h; series mostly up to 28.9 µM. An excerpt: Malaria, a parasitic disease spread to humans through the bite of a Plasmodium infected Anopheles mosquito, continues to be a global health burden affecting millions of people, with an estimated 228 million cases and 405,000 deaths in 2018. Concerns about safety and limitations of current antimalarial treatments strongly emphasize the need to develop new therapeutic options. The scarce number of chemotypes and validated drug targets with efficacy against the liver stage, have hindered development of new antimalarials. To address this, a chemoprophylactic drug discovery effort was conducted through a combined phenotypic high-throughput asexual blood stage and liver stage screen, providing a robust foundation to identify liver-stage active lead chemotypes. Compounds were initially screened against Plasmodium falciparum Dd2 strain parasites using a in vitro SYBRGreen-1 based 72 hr proliferation assay to identify novel chemotypes to advance to liver stage assays. NIH/NCATS Early Translation Branch Assay Submitter (PI): Anton Simeonov Ph.D.
Malaria-vivax Assay Protocol: PROTOCOL TABLE (as described by Inglese et al., 2007) SEQUENCE No. (e.g., 1, 2, 3, etc.); […] (e.g., Cells, Incubation, Reagent, etc.); VALUE; DESCRIPTION SEQUENCE, Parameter, Description 1; Reagent; 3 uL complete malaria growth medium, 1536 TC treated Black clear bottom plate 2; Controls; 23 nL positive control artesunate (300 nM final) to column 1; Neutral control DMSO to columns 2-4 3; Compound; 23 nL of compounds in dose response concentration (29 uM to 0.5 nM final) 4; Reagent; 5 uL malaria infected red blood cells (2.5% hematocrit final, 0.3% parasitemia 5; Time; 72 hours at 37C (5% O2, 5% CO2, 90% N2; 95% Rh) 6; Reagent; 2 uL lysis buffer/SYBRGreen-1, 25 sec shake immediately following dispense 7; Time; ~16 hours at 37C (5% O2, 5% CO2, 90% N2; 95% Rh) 8; Detector; EnVision (PerkinElmer) bottom read at 485/14nm excitation and 535/25 nm emission NOTES (numbers refer to sequence above): 1; Complete Malaria Growth Media: 1X RPMI-1640 w/L-glutamine, 5.5g/L Albumax II, 367 uM Hypoxanthine, 25 mM HEPES, 0.25% Sodium Bicarbonate, 35 uM Gentamicin sulfate 2; Controls were added using the Kalypsis Pintool (Wako USA) equipped with 1536 pinhead 3; Compounds were added in a 7-point, titration with a high final concentration of 29 uM by Pintool from seven inter-plate titrations of library plates and two DMSO control plates at the beginning and end (see Yasgar et al., 2008). 4; Red blood cells infected with Plasmodium falciparum Dd2 parasites were used. 6; Lysis buffer: 20 mM Tris-HCl, 10 mM EDTA, 0.16% Saponin, 1.6% Triton-X, 10X SYBR Green. REFERENCE: Inglese J, Shamu CE, Guy RK. 2007. Reporting data from high-throughput screening of small-molecule libraries. Nat Chem Biol. doi:10.1038/nchembio0807-438 Yasgar A, Shinn P, Jadhav A, Auld D, Michael S, Zheng W, Austin CP, Inglese J, Simeonov A. 2008. Compound Management for Quantitative High-Throughput Screening. J Lab Autom 13:79-89. doi:10.1016/j.jala.2007.12.004
(In general: Quantitative high-throughput screening tests each substance at several concentrations.)
As to `CC[C@@]1(C(=O)O)C[C@H](C(=O)NCCCO)[C@H](c2ccc(OC)cc2)N1C`, the Potency result was “inactive”. The same measure, in the same setting: the result for `CCc1noc(-c2nnn3c2COC(c2ccc(OC)cc2)C3)n1` (stereo unspecified) reads “inactive”; that for `CN(C)S(=O)(=O)N1CCC(Oc2ccc(C(=O)NC3(C)CC3)cc2)CC1`, “inactive”; that for `Cc1nn2c(c1-c1ccccc1N1CCCC1)N(C(=O)c1ccn(C)n1)CCC2`, “inactive”. Consider `O=C(c1cccs1)N1CC(Oc2ccc(-c3nc(-c4ccccc4)no3)cc2)C1`, for which the activity, negative = inhibition was 8.59% [at 5.79 µM]. In the case of `O=C(c1ccc(C(F)(F)F)cc1)N1CCn2c(nn(-c3cccc(Cl)c3)c2=O)C1`, the Potency entry is “inactive”. In the case of `Cn1nnnc1SCCCNCc1cccc(OCc2ccc(Cl)cc2)c1`, the Potency is 12.6 µM (active). `Cn1nnnc1SCCCNCc1ccc(Cl)cc1`: the Potency entry was “inactive”.

On to `Cn1nnnc1SCCNCc1ccc(Cl)c(Cl)c1`, for which the Potency result was “inactive”. As to `Cc1ccc(C(=O)N2CCc3cc(CNC(=O)c4ccc(Br)cc4)ccc32)cc1`, the Potency entry is “inactive”. Turning to `Cc1ccc(C(=O)CC2(O)C(=O)N(CCc3ccccc3)c3ccc(Br)cc32)cc1` (stereo unspecified), the Potency was 10 µM (active). On the same count and under the same terms, the value for `Cc1ccc(S(=O)(=O)NC2(C(F)(F)F)NC(=O)N(CCc3ccccc3)C2=O)cc1` (stereo unspecified) was “inactive”; that for `COCCN1CCC(N2CCN(C(=O)c3cc(F)cc(F)c3)CC2)C1=O` (stereo unspecified) was “inactive”; that for `CC(=O)c1ccc(NC(c2ccc(F)cc2)c2nnc(-c3ccccc3)o2)cc1` (stereo unspecified) was “inactive”. For the compound `Cc1cc(C)cc(NC(c2nnc(-c3cccc(F)c3)o2)c2ccc(F)cc2Cl)c1` (stereo unspecified), the Potency was 3.55 µM (active). The same measure, in the same setting: the value for `Cc1c(C(=O)N2CCn3nc(C(O)CO)cc3C2)sc2ccccc12` (stereo unspecified) was “inactive”; that for `O=C(c1cnc2c(c1)N(Cc1ccccc1)CCC2)N1CC[S+](=O)([O-])CC1` was “inactive”. For `COCCNC(=O)C[C@@H]1C[C@H]2O[C@H](CNC(=O)Nc3cccc(Cl)c3)[C@@H](O)[C@H]2O1`, the Potency entry is “inactive”.

`Cc1ccc(CN2CCc3nc(N4CCN(C)CC4)ncc3C2)cc1`: the Potency result was “inactive”. For `CCCN1CCc2nc(N3CCN(C)CC3)ncc2C1`, the activity, negative = inhibition is 36.4% [at 5.79 µM]. `CCN1CCN(c2ncc3c(n2)CC(c2ccccc2O)CC3=O)CC1` (stereo unspecified): the Potency was 8.91 µM (active).

For `COc1ccc2[nH]c3c(c2c1)CCN(C)C31CCN(C(=O)c2ccoc2)CC1`, the Potency entry was “inactive”. As for `Cc1ccc(-c2nc(C(=O)N3CCN(c4ccccn4)CC3)no2)cc1`, the Potency entry was “inactive”. The same measure, in the same setting: the result for `O=C(c1ccccc1)N1Cc2ccccc2NC(=O)C12CCNCC2` reads “inactive”; that for `O=C(NCc1ccc(F)cc1)N1CCC(n2cnnc2C2CC2)C1` (stereo unspecified), “inactive”.

In the case of `CCCNC(=O)N1CC(Oc2ccc(-c3nc(C)no3)cc2)C1`, the activity, negative = inhibition was 40.8% [at 5.79 µM]. Take `COc1ccc(-c2cc3c(nc2-c2ccccc2)nc(C(=O)NCCN(C)C)n3C)cc1OC`: the Potency was 3.98 µM (active). On to `COc1ccc(CCNC(=O)c2nn(C)c3c2CSc2ccccc2-3)cc1OC`, for which the Potency entry is “inactive”.

As for `COc1ccc(Nc2cc3c(nc2-c2ccccc2)nc(C(=O)NCCN(C)C)n3C)cn1`, the Potency result was “inactive”. Same read-out and setting: the value for `O=C(c1cnc[nH]1)N1C[C@@H](COCC2CC2)[C@H](c2ccccn2)C1` was “inactive”; that for `O=C(Nc1ccc(F)cc1F)N1CCC2(CC1)SCC(=O)N2c1ccc(Cl)cc1` was “inactive”. For `CC(C)Oc1cccc(-c2n[nH]c3c2CC(=O)N(Cc2ccccc2)C3)c1`, the Potency entry is “inactive”. Turning to `O=C1Cc2c(-c3ccc(Oc4ccccc4)cc3)n[nH]c2CN1CCc1ccncc1`, the Potency is 11.2 µM (active). Regarding `O=C1Cc2c(-c3ccc(CO)cc3)n[nH]c2CN1CC1CCOCC1`, the Potency result is “inactive”. Still for that read-out and setting: the result for `O=C(CN1C(=O)C(c2ccccc2)=NC12CCCC2)N1CCN(c2ccccc2)CC1` reads “inactive”; that for `CCc1noc([C@@H]2CC(F)(F)CN2C(=O)c2cocn2)n1`, “inactive”; that for `O=C1CC(c2noc(-c3ccc(F)c(Cl)c3)n2)CN1c1ccc(F)cc1` (stereo unspecified), “inactive”.

As to `CCC[S+](=O)([O-])NC1CCN(C(=O)N2CC3CC(C2)[C@H]2CCCC(=O)N2C3)CC1` (stereo partly specified), the Potency entry was “inactive”.

Regarding `CCCS(=O)(=O)N1CC[C@H]2C(=O)NCCCCCCN(Cc3ccncc3)[C@@H]2C1`, the Potency entry is “inactive”. For `Cc1noc(CC2CCOC3(CCN(C(=O)c4ccc(C#N)cc4)CC3)C2)n1` (stereo unspecified), the Potency entry is “inactive”. Regarding `Cc1ccc(C2=NC3(CCN(C(=O)c4ccc(C#N)cc4)CC3)ON2)cc1`, the Potency is 4.47 µM (active). On the same count and under the same terms, the value for `COCCC1(NS(C)(=O)=O)CCN(C(=O)c2ccc(C#N)cc2)CC1` was “inactive”; that for `CN1c2cc(C(=O)Nc3ccc(F)c(F)c3)ccc2C(=O)N2CCCCCC21` (stereo unspecified) was “inactive”. For the compound `CN1C(=O)c2cccn2CC1C(=O)NC1CCN(Cc2ccccc2)CC1` (stereo unspecified), the Potency result is “inactive”.

With `CCN1c2cc(C(=O)NCc3cccc(F)c3)ccc2C(=O)N2CCCCCC21` (stereo unspecified), the Potency is 3.55 µM (active).

As to `COc1ccc(CNC(=O)c2ccc3c(c2)N(C)C2CCCCN2C3=O)c(OC)c1` (stereo unspecified), the Potency result was “inactive”.

On to `CCN1c2cc(C(=O)Nc3ccc(OC)c(F)c3)ccc2C(=O)N2CCCCC21` (stereo unspecified), for which the Potency entry is “inactive”. `CCN1c2cc(C(=O)Nc3ccc(SC)cc3)ccc2C(=O)N2CCCCCC21` (stereo unspecified): the Potency entry is “inactive”. For `CCN1c2cc(C(=O)NCc3ccc(OC)cc3OC)ccc2C(=O)N2CCCCCC21` (stereo unspecified), the Potency is 4.47 µM (active).

On to `CCN1c2cc(C(=O)Nc3ccc(F)c(C)c3)ccc2C(=O)N2CCCCC21` (stereo unspecified), for which the Potency result is “inactive”. On to `CCN1c2cc(C(=O)NC3CCN(Cc4ccccc4)CC3)ccc2C(=O)N2CCCCC21` (stereo unspecified), for which the Potency is 7.94 µM (active).
